Experimental findings from PubChem BioAssay AID1037 (National Center for Advancing Translational Sciences (NCATS), 2008) are described below.

Each structure is given as a SMILES string. The source made the active and inactive calls. Calls come from the whole dose curve.

The assay in a line: NSCLC 2 Cell Viability Secondary Assay for qHTS Assay for Epigenetic Modulators. Particulars: NSCLC 2 viability, MTS absorbance, 4 days. From the text: NIH Molecular Libraries Screening Centers Network [MLSCN] NIH Chemical Genomics Center [NCGC] MLSCN Grant: 1 X01 MH079860-01 Assay Provider: Elisabeth D. Martinez, University of Texas SW Medical Center NCGC Assay Overview: This secondary assay characterizes selected actives identified in the qHTS of the Locus Derepression (LDR) assay (PubChem AID 597). The LDR assay detects the derepression of a GFP reporter that is stably integrated in a region of the genome of murine c127i mammary cells that is presumably silenced. Compounds that cause derepression of the locus to express GFP are identified by enumerating GFP positive cells using a laser-scanning microplate cytometer. […] NSCLC 2 cell viability was measured using Cell Titer 96 AQueous One (Promega), an assay which detects the ability of metabolically active cells to reduce a tetrazolium salt substrate (MTS), into a soluble formazan product that can be measured by colorimetry.
NCGC Assay Protocol Summary NSCLC 2 cells were plated in 96-well flat bottom tissue culture dishes (Corning) and grown overnight at 37 C and 5% CO2, then treated with compounds, incubated 4 days, and assayed for viability using the Cell Titer 96 AQueous One kit (Promega) according to the manufacturer's protocol. Absorbance at 490 nm and 650 nm (reference) was measured by a Spectra Max (Molecular Devices). […]
For orientation: Quantitative high-throughput screening tests each substance at several concentrations.

With `CN1CSC(=S)N(C)C1`, the outcome was inactive.
